# Data taken from PubChem BioAssay AID1963576 (National Center for Advancing Translational Sciences (NCATS), 2024).
# In all, about 46,000 compounds went through this assay and about 60 (0.1%) were called active. About 3% were inconclusive and are not listed. Many of the other results were omitted from the sample, so actives are more common in it than they were. A number with no mark means an inactive call. The call rests on the fitted dose curve; in most records, active means well fitted inhibition curve with a large enough effect; inconclusive means small, poorly fitted or top-dose-only effect; inactive means no such curve, though single readings can be large or run the other way.
# Assay: Primary qHTS assay for Inhibitors of ovarian cancer metastasis using an organotypic tumor microenvironment (TME) model. Further: nearly all actives have a fitted effect of over 65% in size.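 On Potency: count of GFP cancer cells still attached after washing and fixation.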
# Conditions: SKOV3ip1-GFP adhesion/invasion on 3D omental model, fluorescence; series mostly up to 45.8 µM; activity change, negative = inhibition: at the top concentration
# Text: PI: Ernst Lengyel MD., Ph.D. Department of Obstetrics and Gynecology, Section of Gynecologic Oncology University of Chicago Medicine, Chicago, Illinois. The tumor microenvironment (TME) is a key determinant of metastatic efficiency. We performed a quantitative high-throughput screen (qHTS) of diverse medicinal chemistry tractable scaffolds (44,420 compounds) and pharmacologically active small molecules (386 compounds) using a layered organotypic, robust assay representing the ovarian cancer metastatic TME. This 3D model contains primary human mesothelial cells, fibroblasts, and extracellular matrix, to which fluorescently labeled ovarian cancer cells are added. Initially, 100 compounds inhibiting ovarian cancer adhesion/invasion to the 3D model in a dose-dependent manner were identified. Of those, eight compounds were confirmed active in five high-grade serous ovarian cancer cell lines and were further validated in secondary in vitro and in vivo biological assays. […] Specifically, NCGC00117362 and PP-121 inhibited ovarian cancer adhesion, invasion, and proliferation, whereas milciclib inhibited ovarian cancer invasion and proliferation. […] To evaluate the clinical potential of NCGC00117362, structure - activity relationship studies were performed. […] The three compounds identified have promise as therapeutics for prevention and treatment of ovarian cancer metastasis.
# PROTOCOL TABLE (as described by Inglese J, Shamu CE and Guy RK. 2007) SEQUENCE No. (e.g., 1, 2, 3, etc.); […] (e.g., Cells, Incubation, Reagent, etc.); VALUE; DESCRIPTION. 1; Cells; 4 uL; primary human omental fibroblast, black, clear bottom, low base, 1536-well Aurora assay plate. 2; Incubation; 48 hr; 37C. 3; Cells; 3 uL; 1,200 SKOV3ip1-GFP cells. 4; Compounds; 23nL; acoustic dispenser. 5; Incubation; 2 hr; room temperature. 6; Incubation; 16 hr; 37C. 7; Wash; 5 uL; 1x PBS. 8; Fixing; 5 uL; 4% paraformaldehyde (PFA). 9; Incubation; 15 min; room temperature 10; Wash, 5 uL; 1x PBS. 11; Detection; Fluorescence, excitation filter 488 nm, emission filter 509 nm. NOTES (numbers refer to Sequence numbers above) 1. For the 1,536-well format, 40 primary human omental fibroblasts and 400 mesothelial cells were seeded with 0.02 µg fibronectin and 0.02 µg collagen type I in 4 µL of growth media (2.3 mm2; Supplementary Fig. S1A). 2. Assay plates were incubated for 48 hours at 37 C. 3. After incubation, 1,200 SKOV3ip1-GFP were seeded in 3 µL of serum-free media (growth media minus FBS) on top of primary human omental cells. 4. Compounds or controls were added to each well immediately after the addition of the cancer cells. Compounds were screened in four doses (0.36-46 µmol/L), and the plates contained the positive control (Tomatine) in eight doses (0.035-75 µmol/L) and DMSO (equal volume controls) 5 - 6. The plates were incubated at room temperature for 2 hours and then at 37 degrees C for 16 hours. 7 - 10. Following incubation, the media were aspirated and each well washed with PBS (5 µL) and then fixed with 4% paraformaldehyde (PFA; 5 µL). After 15 minutes, the PFA solution was aspirated, PBS (5 µL) was added. 11. The number of GFP-labeled cells analyzed using a fluorescent cytometer TTP LabTech Acumen eX3 using 488 nm excitation filter and 509 nm emission filter. Data was normalized to the DMSO treated for negative and Tomatine treated wells for positive control. REFERENCES: Inglese J, Shamu CE and Guy RK, Reporting data from high throughput screening of small molecule libraries, Nature Chemical Biology, 2007, 3(8): 438-441. doi.org/10.1038/nchembio0807-438. Yasgar A, Shinn P, Jadhav A, Auld DS, Michael S, Zheng W, Austin CP, Inglese J and Simeonov A, Compound Management for Quantitative High-Throughput Screening. J. Assoc. Lab. Auto., 2008, 13: 79-89. doi: 10.1016/j.jala.2007.12.004.
# Potency means the concentration at half of the fitted maximal effect.
Structure (SMILES),"activity change, negative = inhibition [%]",outcome,Potency
Cc1ccc(CNC(=O)CCc2c(C)nn(-c3ccc(N4CCCC4)nn3)c2C)cc1,,inactive,
Cc1cc(C)c2oc(C(=O)Nc3c(C(=O)Nc4ccccc4)oc4ccccc34)cc(=O)c2c1,,inactive,
CC(=O)OC[C@@H]1O[C@@H](n2ccc(=O)[nH]c2=O)[C@H](OC(C)=O)[C@H]1OC(C)=O,4.32,,
CCN1CCN(c2ncnc3c2cnn3-c2ccc(C)c(C)c2)CC1,-2.4,,
CCc1ccccc1NC(=O)CCOc1ccccc1,-12.1,,
COc1ccc(NC(=O)C(=O)NCc2ccco2)cc1,-4.16,,
CCOC(=O)N1CCN([N+]([O-])=NOc2ccc([N+](=O)[O-])cc2[N+](=O)[O-])CC1,-4.51,,
Cn1c(C(=O)Nc2cccc(C(F)(F)F)c2)cc2c(=O)n3ccccc3nc21,3.13,,
COc1cc(Cl)cn2c(-c3cccc(NC4CNC4)n3)cnc12,,inactive,
CSc1ncc(Cl)c(C(=O)Nc2ccc(S(=O)(=O)N3CCCC(C)C3)cc2)n1 (configuration not stated),26.4,,
O=C(NCCC1=CCCCC1)c1ccc2c(c1)N(Cc1ccccc1F)C(=O)c1ccccc1S2(=O)=O,-1.06,,
COc1ccc(C2CC(=O)Nc3c2c(=O)nc2c(C)cccn32)cc1OC (configuration not stated),12.3,,
CCCS(=O)(=O)c1ncc(Cl)c(C(=O)Nc2scc(-c3ccccc3)c2C(=O)OCC)n1,3.76,,
CN1CCN(C2(CNC(=O)COc3ccc(C(C)(C)C)cc3)CCCCC2)CC1,,inactive,
Cc1ccc(/C=C(\C#N)C(=O)Nc2cc(C)ccc2C)cc1,,inactive,
CC=C(C(=CC)c1ccc(O)cc1)c1ccc(O)cc1,-8.67,,
COc1ccc(-c2cc(C(F)(F)F)n3nc(-c4ccccc4)cc3n2)cc1OC,9.54,,
Cc1n[nH]c(C)c1S(=O)(=O)N1CCCC(C(=O)Nc2ccc(Br)cc2)C1 (configuration not stated),6.06,,
O=S(=O)(NCCS(=O)(=O)N1CCN(c2ccccc2)CC1)c1ccc(Cl)cc1,0.153,,

Structure (SMILES),"activity change, negative = inhibition [%]",outcome,Potency
CCc1ccc(C=C2SC(=S)NC2=O)cc1,-4.26,,
CCCCOc1ccc(NC(=O)c2cc3c(n(-c4ccc(Cl)cc4)c2=O)CCCC3=O)cc1,0.925,,
Cc1ccccc1-c1nc2cc(NC(=O)c3cccc(OCCC(C)C)c3)ccc2o1,,inactive,
O=C(NCCc1ccccc1)c1ccc2c(c1)N(Cc1ccc(F)cc1)C(=O)c1ccccc1S2(=O)=O,6.62,,
CCC(=O)Nc1ccccc1-c1nc2ccccc2n(CC(=O)Nc2ccc(C)c(C)c2)c1=O,2.4,,
CCOC(=O)c1cc2c(=O)n3ccccc3nc2n(Cc2ccco2)c1=NC(=O)c1ccc(F)cc1,15.7,,
Cc1cccc(NC(=O)C2CCN(S(=O)(=O)c3c(C)noc3/C=C/c3ccco3)CC2)c1,5.82,,
Fc1ccc(-n2ncc3c(Nc4ccc(Oc5ccccc5)cc4)ncnc32)cc1,,inactive,
COc1ccc(Cn2cc(C(=O)c3ccc(C)cc3)c(=O)c3cc(OC)c(OC)cc32)cc1,,inactive,
CC(NC(=O)c1cc2c(=O)n3ccccc3nc2n(C(C)C)c1=N)c1ccccc1 (configuration not stated),-15.9,,
COc1ccc(CN2CCc3nc(Nc4ccccc4)ncc3C2)c(OC)c1OC,-5.54,,
COc1ccc(-c2nc(CN3CCC(C(=O)NCCN(CC(C)C)CC(C)C)CC3)c(C)o2)cc1OC,3.13,,
CCN1CCN(c2cc(C)c3cc(NC(=O)c4cc(Cl)ccc4OC)ccc3n2)CC1,,,3.55 µM (active)
COc1ccccc1-c1nnc(SCC(N)=O)o1,-1.31,,
CC(C)Cn1c(=O)c2ccccc2n2c(CCC(=O)N3CCN(c4cccc(Cl)c4)CC3)nnc12,-6.33,,
O=c1c(NCc2cccs2)nccn1-c1ccccc1,3.18,,
O=C(Cn1nc(C(F)(F)F)c2c1CCCC2)Nc1ccc(Cl)cc1,1.23,,
Cc1nnc(SCC(=O)NCc2ccccc2Cl)c2nn(-c3ccccc3)c(C)c12,-12.7,,
Cc1ccc2cccc(NC(=O)c3cccc4ccccc34)c2n1,-4.99,,

Structure (SMILES),"activity change, negative = inhibition [%]",outcome,Potency
CC(C)c1ccc(Cn2c(COc3ccccc3)nc3ccccc32)cc1,-0.836,,
Cc1ccc(OC(=O)CSc2nnc(-c3cccs3)o2)cc1,,inactive,
Cc1ccc(Nc2nc3ccccc3nc2-n2nc(C)cc2C)c(Cl)c1,-10.1,,
Cc1cccc(OCCCC(=O)Nc2sc3c(c2C(N)=O)CCC(C)C3)c1 (configuration not stated),0.314,,
COc1ccc(CCNC(=O)c2cnc3sc(N4CCCCCC4)nn3c2=O)cc1OC,,inactive,
CCOC(=O)c1nc(Nc2ccc(C(=O)OC)cc2)c2ccccc2n1,-4.43,,
COCCCNC(=O)CN1C(=O)CSc2ccc(S(=O)(=O)N3CCOCC3)cc21,-1.82,,
COc1ccc(-c2cc(C(=O)Nc3sc4c(c3C(N)=O)CCCC4)no2)cc1,33.1,,
COc1ccc(CCNC(=O)CCCCn2c(=O)c3ccccc3n(Cc3ccccc3C)c2=O)cc1OC,9.65,,
Cc1ccc(-c2nn3c(=O)cc(CN4CCN(C(=O)Nc5cccc(C(F)(F)F)c5)CC4)nc3s2)cc1,5.26,,
Cc1ccc(C(=O)Nc2ccccc2F)cc1S(=O)(=O)N1CCOCC1,-6.33,,
CCOC(=O)N1CCc2c(sc3c2C(=O)NC(c2ccccc2F)N3)C1 (configuration not stated),-21.5,,
Cc1cccc(N(C)C(=O)c2cc(S(=O)(=O)N3CCCCC3)c[nH]2)c1,5.29,,
Cc1cc2nc(NC(=O)c3ccc(S(=O)(=O)N4CCOCC4)cc3)sc2cc1C,-13.4,,
COc1cc(C(=O)N2CCC(c3ccncc3)CC2)cc(OC)c1OC,-0.392,,
Cc1ccc(CSc2oc(-c3cccs3)nc2S(=O)(=O)c2ccc(C)cc2)cc1,,inactive,
CCc1nccn1S(=O)(=O)c1cc(Br)ccc1Br,9.09,,
CCc1ccccc1N1CC(c2nc3ccccc3n2CCCCOc2ccccc2)CC1=O (configuration not stated),1.09,,
CCN(CC)CCCCNc1ncc2c(n1)N(C)C(=O)N(c1c(Cl)c(OC)cc(OC)c1Cl)C2,-3.35,,
